Reference: PubChem BioAssay
Activity calls are given as the source filed them.

Legend:
[1] = biological target: Albumin (Bos taurus) (UniProt P02769); test: compounds binding labelled BSA control protein – biochemical, small-molecule microarray, Alexa647 label, 635/667 nm fluorescence, artefact control for SMM control protein annotation, profiling panel (AID 1118); conditions: BSA-A647 binding, fluorescence 635 nm, higher = more signal;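 note: score merges 667 nm emission intensity and signal-to-noise per printed compound spot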
Chain of Albumin (Bos taurus) (P02769 whole entry, looked up): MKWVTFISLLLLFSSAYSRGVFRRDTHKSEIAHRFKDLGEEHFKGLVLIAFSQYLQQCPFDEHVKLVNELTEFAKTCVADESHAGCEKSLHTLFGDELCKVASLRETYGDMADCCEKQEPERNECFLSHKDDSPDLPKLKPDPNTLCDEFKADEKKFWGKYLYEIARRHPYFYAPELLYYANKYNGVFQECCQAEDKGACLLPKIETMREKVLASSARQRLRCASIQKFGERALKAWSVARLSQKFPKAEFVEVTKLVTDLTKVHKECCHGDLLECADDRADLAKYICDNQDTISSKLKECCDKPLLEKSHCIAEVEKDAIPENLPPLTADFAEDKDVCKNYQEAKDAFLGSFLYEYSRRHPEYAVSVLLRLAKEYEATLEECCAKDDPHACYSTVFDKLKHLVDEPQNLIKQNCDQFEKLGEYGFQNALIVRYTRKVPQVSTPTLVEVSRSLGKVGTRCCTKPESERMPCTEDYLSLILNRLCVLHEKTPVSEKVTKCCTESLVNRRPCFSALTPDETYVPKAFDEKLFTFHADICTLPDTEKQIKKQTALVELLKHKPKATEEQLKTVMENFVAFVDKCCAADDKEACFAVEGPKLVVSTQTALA

[2] = probe aXIP binding to arrayed compounds – biochemical, NeuroSMM set, 635/667 nm fluorescence, primary screen (AID 1119); conditions: small-molecule microarray, higher = more signal, called active from +8 up or from −8 down;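 note: probe is the protein aXip251-270 applied at 1 µg/mL to compound-printed slides; binding of probe to printed compounds measured as 667 nm fluorescence plus signal to noise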
[3] = probe aNOTCH3 binding on compound microarray – biochemical, small-molecule microarray, 635/667 nm fluorescence, primary screen (AID 1120); conditions: higher = more signal;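 note: probe is a biotin-tagged antibody raised against NOTCH3 rather than NOTCH3 protein; score merges spot fluorescence near 667 nm with spot signal to noise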
[4] = probe aNOTCH2 binding on compound microarray – biochemical, small-molecule microarray, 635/667 nm fluorescence, primary screen (AID 1121); conditions: higher = more signal;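 note: score merges feature fluorescence read at 667 nm with its signal to noise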
[5] = biological target: Carbonic anhydrase 2 (Homo sapiens) (UniProt P00918); test: compounds binding carbonic anhydrase 2 – biochemical, small-molecule microarray, Alexa647-labelled CAII, profiling panel (AID 1122); conditions: CAII-A647 binding fluorescence, higher = more signal
[6] = COS7 lysate on small-molecule microarray, probe aHis, 635 nm (AID 1123); conditions: COS7 cell lysate, fluorescence, higher = more signal;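 note: z-score combines 667nm fluorescence intensity with signal-to-noise per printed compound spot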
[7] = probe aLAP1 signal on lysate-treated microarray – cell lysate, small-molecule microarray, COS7 lysate, primary screen (AID 1124); conditions: probe aLAP1, fluorescence, higher = more signal;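 note: lysate comes from COS7 cells expressing LAP1 and is applied at 0.3 µg/mL; score merges spot fluorescence near 667 nm with signal-to-noise over triplicate slides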
[8] = tested on: Sam68 (KHDRBS1); test: compounds binding KHDRBS1 protein – biochemical, small-molecule microarray, 635 nm fluorescence, primary screen (AID 1125); conditions: higher = more signal;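 note: score merges 667 nm channel intensity with signal to noise over triplicate slides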
[9] = tested on: Chordin-like protein 2 (CHRDL2); test: compounds binding chordin-like 2 – biochemical, small-molecule microarray, 635 nm fluorescence, primary screen (AID 1126); conditions: fluorescence 635 nm, higher = more signal;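 note: printed compound slides probed with Chrdl2 protein at 4 µg/mL for 1 h at 4 C; score merges 667 nm emission intensity with signal to noise over three replicate slides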
[10] = biological target: Concanavalin-A (Canavalia ensiformis) (UniProt P02866); test: compounds binding concanavalin A lectin – biochemical, small-molecule microarray, Alexa647 label, 635 nm, artefact control for SMM control protein annotation, primary screen (AID 1127); conditions: ConA-A647 binding fluorescence, higher = more signal;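 note: z combines 667 nm emission intensity with signal-to-noise across three replicate slides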
Chain of Concanavalin-A (Canavalia ensiformis) (P02866 whole entry, looked up): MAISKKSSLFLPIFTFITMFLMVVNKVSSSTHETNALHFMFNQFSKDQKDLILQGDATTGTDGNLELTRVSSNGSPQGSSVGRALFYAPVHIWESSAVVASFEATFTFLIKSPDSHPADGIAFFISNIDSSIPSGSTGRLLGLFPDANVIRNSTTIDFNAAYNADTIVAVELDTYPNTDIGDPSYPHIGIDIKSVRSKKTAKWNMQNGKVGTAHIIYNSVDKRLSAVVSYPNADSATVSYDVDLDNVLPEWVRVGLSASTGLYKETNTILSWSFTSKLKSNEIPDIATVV

Structure (SMILES)	composite z-score [1]	composite Z-score [2]	composite z-score [3]	composite z-score [4]	composite z-score [5]	composite z-score [6]	composite z-score [7]	composite z-score [8]	composite z-score [9]	composite z-score [10]
CS(=O)(=O)CCOC(=O)C1=CC(c2ccc(CO)cc2)=CC(C2CC2)N(Cc2cc3c(cc2Br)OCO3)C=C1C(=O)OCCS(C)(=O)=O (stereo not given)	0.381	-0.0662 (inactive)	0.143	-0.0902	0.618	2.29	0.487	1.3	0.37	0.927
COCCOC(=O)N1C(=O)[C@@]2(c3cc(C#CCCO)ccc31)[C@H](C(=O)NC[C@H](O)c1ccccc1)[C@H]1C(=O)O[C@H](c3ccccc3)[C@H](c3ccccc3)N1[C@@H]2c1ccc(O)cc1	0.508	-0.302 (inactive)	-0.0362	-0.115	0.568	0.813	0.16	0.053	-0.496	1.09
COC(=O)c1ccc(OC)c(/C=C\CC(OC(C)=O)c2ccccc2)c1 (stereo not given)	0.652	-0.192 (inactive)	-0.276	-0.149	0.971	0.718	-0.0984	-0.215	1.1	1.15
CC(C)N1CC=CC23O[C@@H]4C=CCOC(=O)[C@@H]4[C@H]2C(=O)N(CCO)[C@@H]3C1=O (stereo not given in full)	-0.0355	0.604 (inactive)	-0.299	-0.14	0.9	1.29	-0.252	0.557	-1.59	-0.329
CC(C)CNC(=O)[C@@H]1c2ccccc2C(=O)N(Cc2cc(C(F)(F)F)cc(C(F)(F)F)c2)[C@H]1c1ccc(CO)cc1	-0.881	0.0089 (inactive)	0.0596	0.127	0.5	0.361	0.0574	-0.636	-0.629	-0.928
O=C(CS)NCCCCCCNC(=O)[C@H]1C[C@H]2C(=O)N3CCC[C@H]3C(=O)N2[C@H]1c1cccc(OCCO)c1	0.0023	-0.254 (inactive)	0.0242	-0.105	0.528	2.51	0.407	1.29	0.97	1.02
C=CC[C@@]1(C(=O)O)N=C(c2ccc(OCCCO)cc2)O[C@@H]1c1ccccc1N=[N+]=[N-]	0.851	0.544 (inactive)	0.169	0.0828	0.513	2.03	0.906	1.09	0.52	0.247
CC(C)C(=C=CC[C@@H](O)c1ccccc1OCCO)C[C@@H](O)c1ccccn1	0.0682	-0.776 (inactive)	-0.0847	-0.111	0.738	0.287	-0.0744	0.95	-0.0374	0.451
COc1cc2c(cc1O)C(C)N(Cc1cccc(OC(F)(F)F)c1)CC2 (stereo not given)	0.986	0.414 (inactive)	-0.0204	-0.0839	0.662	2.23	0.572	0.851	-0.236	0.446
O=C1N(CCS(=O)(=O)c2ccccc2)c2ccccc2C[C@@]12COC(c1ccc(OCCCO)cc1)=N2	-0.746	-0.279 (inactive)	0.364	0.314	0.636	2.4	0.266	1.3	0.866	1.15
CCCN1C(=O)[C@]2(COC(c3ccc(OCCCO)cc3)=N2)Cc2ccccc21	0.0531	0.305 (inactive)	-0.0026	-0.0009	0.64	1.93	-0.218	1.11	-0.125	1.13
CC(=O)C1=CCC(c2ccccc2)N(S(=O)(=O)c2ccc(C)cc2)C1 (stereo not given)	0.632	-0.685 (inactive)	0.101	-0.0439	0.66	2.5	0.763	0.579	0.725	0.789
NCCCCCCNC(=O)[C@H]1C[C@H]2C(=O)NCC(=O)N2[C@H]1c1cccc(OCCO)c1	-0.512	0.727 (inactive)	-0.0311	-0.153	0.536	1.07	0.295	1.29	1.37	1.1
COc1ccccc1CN1C(=O)c2ccccc2[C@@H](C(=O)NCCN2CCOCC2)[C@@H]1c1ccc(CO)cc1	0.305	-0.275 (inactive)	-0.0824	-0.0548	0.769	1.29	1.08	0.287	-0.159	-0.15
O=C1C2C=CC(C(O)c3ccc(-c4ccccc4)s3)N(n3cnnc3)C2C(=O)N1Cc1ccccc1 (stereo not given)	-0.314	-0.34 (inactive)	0.0519	-0.0467	0.465	0.942	0.253	0.145	-0.42	0.615
COC(=O)[C@@]1(Cc2ccccc2N=[N+]=[N-])COC(c2ccc(OCCCO)cc2)=N1	-0.261	1.07 (inactive)	-0.0546	-0.112	0.573	1.99	0.753	0.994	-0.473	1.08
COC(=O)[C@@]1(Cc2ccc(OC)cc2)[C@H]2c3cc(C(=O)N4CCCC4)n(CCc4c[nH]c5cc(F)ccc45)c3C[C@H]2CN1C(=O)c1ccccc1	0.957	-0.0378 (inactive)	0.127	0.0064	0.714	3.24	0.959	1.29	-0.703	0.871
